Test results from PubChem BioAssay (Tox21).
Records with an inconclusive call do not appear. Entries that show only a call come without a potency. Unmarked numbers belong to inactive results. Active and inactive are the calls of the source. Calls follow the shape of the dose curve; as a rule, active = well fitted activation curve with a large enough effect in the repeat runs; inconclusive = weak or mixed curves; inactive = flat fitted curve, though single readings scatter.

Assay: A CellTox Green Cytotoxicity Assay to monitor cytotoxicity in HEK293 cells - 16 hour (AID 1224888); also: nearly all actives have a fitted effect of over 35% in size
Conditions: CellTox Green fluorescence; series mostly up to 76.8 µM
Excerpt: National Center for Advancing Translational Sciences [NCATS]
NIH Chemical Genomics Center [NCGC]
U.S. Environmental Protection Agency [EPA]
National Institutes of Environmental Health Sciences [NIEHS]
National Toxicology Program [NTP]
Cell-based models are critical for drug discovery. Determining the natural cytotoxic effects resulting from test compounds is an essential research activity. A CellTox Green Cytotoxicity Assay to monitor cytotoxicity in real time of continues cell culture during 40 hours of the compound treatment was used to screen Tox21 10K library compounds in Hek293 cells. CellTox Green Cytotoxicity Assay is a nonlytic, homogeneous, biofluorescent method to measure cytotoxicity in cell culture after experimental manipulation. The assay system uses a proprietary asymmetric cyanine dye that is excluded from viable cells but preferentially stains the dead cell's DNA. […] Viable cells produce no appreciable increases in fluorescence. Therefore, the fluorescence signal produced by the binding interaction with dead cell DNA is proportional to cytotoxicity.
The mixture of Hek293 cell suspension and reagents were dispensed at 600cells/6 ul/well in 1536-well tissue culture treated black solid bottom plates using a Multidrop dispenser. After the assay plates were incubated at a 37 C/5% CO2 incubator for 5 hours, 23 nL of compounds dissolved in DMSO, positive and negative controls was transferred to the assay plate by a pintool work station. The plates were incubated at 37 C for 40 hours. The fluorescence intensity were measured at 0h, 8h, 16h, 24h, 32h and 40h time points using ViewLux plate reader during compound treatment.
Potency is read from the fitted curve at half-maximal effect.

Row | Structure (SMILES) | Potency | activity change
1 | O=S(=O)(Oc1ccc(Cl)cc1)c1ccccc1 | inactive | –
2 | O=C(Nc1ccc(S(=O)(=O)N2CCOCC2)cc1)c1cc(Cl)ccc1NS(=O)(=O)c1ccc(Cl)s1 | 23.9 µM (active) | –
3 | O=C1CCCCCCCCCCCC(=O)OCCO1 | inactive | –
4 | CN(C)C(=O)NC1(c2ccccc2)CCN(CC[C@@]2(c3ccc(F)c(F)c3)CN(C(=O)c3ccccc3)CCO2)CC1 | inactive | –
5 | CCCCO | inactive | –
6 | CCCCC(CC)CN1C(=O)C2C3C=CC(C3)C2C1=O (stereo not given) | inactive | –
7 | O=C(O)C1(C(=O)Nc2ccc(Cl)cc2Cl)CC1 | inactive | –
8 | Cc1cccc(C)c1NC(=O)CN(CC(=O)O)CC(=O)O | inactive | –
9 | CCC(=O)O[C@]1(C(=O)CCl)[C@@H](C)C[C@H]2[C@@H]3CCC4=CC(=O)C=C[C@]4(C)[C@@]3(F)[C@@H](O)C[C@@]21C | inactive | –
10 | C[N+](C)(C)CCOC(=O)CCC(=O)OCC[N+](C)(C)C | inactive | –
11 | CC(C)OC(=O)C(C)N(C(=O)c1ccccc1)c1ccc(F)c(Cl)c1 (stereo not given) | inactive | –
12 | C[N+]1(CC2COC(c3ccccc3)(C3CCCCC3)O2)CCCCC1 (stereo not given) | inactive | –
13 | C[C@H]1C[C@H]2[C@@H]3CCC4=CC(=O)C=C[C@]4(C)[C@@]3(Cl)[C@@H](O)C[C@]2(C)[C@@]1(O)C(=O)CO | inactive | –
14 | CCOC(=O)C1=C[C@]2(CC)CCCN3CCc4c(n1c1ccccc41)[C@@H]32 | inactive | –
15 | COc1ccc2cccc(CCNC(C)=O)c2c1 | inactive | –
16 | CCCCCCc1ccc(-c2ccc(C#N)cc2)cc1 | inactive | –
17 | C=C1C(=C/C=C2\CCC[C@]3(C)[C@@H]([C@H](C)/C=C/[C@@H](O)C4CC4)CC[C@@H]23)C[C@@H](O)C[C@@H]1O | inactive | –
18 | Nc1cccc([N+](=O)[O-])c1 | inactive | –
19 | Nc1cc(C(=O)O)c(O)c(S(=O)(=O)O)c1 | inactive | –
20 | CCC(Cl)CCC(Cl)C(Cl)CC(Cl)C(Cl)C(Cl)CCl (stereo not given) | inactive | –

Row | Structure (SMILES) | Potency | activity change
21 | CCCCCCCCCCCCCCCCOS(=O)(=O)O | 21.3 µM (active) | –
22 | Nc1ccc(N)c2c1C(=O)c1ccccc1C2=O | inactive | –
23 | Cc1oc(-c2ccccc2)nc1CCOc1cccc2c1ccn2CCC(=O)O | inactive | –
24 | CN(Cc1ccc(C(C)(C)C)cc1)Cc1cccc2ccccc12 | inactive | –
25 | COS(=O)(=O)C(F)(F)F | inactive | –
26 | CCN(CC)CCOC(=O)C(Cc1cccc2ccccc12)CC1CCCO1 (stereo not given) | inactive | –
27 | O=C(OCCCCCCOC(=O)c1ccccc1)c1ccccc1 | inactive | –
28 | O=[N+]([O-])c1cccc(S(=O)(=O)O)c1 | inactive | –
29 | CC(C)(C)OCC1CO1 (stereo not given) | inactive | –
30 | CC/C=C\CCOC(=O)CC | inactive | –
31 | O=C(O)CNCC(=O)O | – | 2.15% [at 6.97 µM, active compounds read high]
32 | CCN(CC)c1ccc(C(=C2C=CC(=[N+](CC)CC)C=C2)c2cc(S(=O)(=O)O)ccc2S(=O)(=O)[O-])cc1 | inactive | –
33 | COc1cc(Cl)c(OC)cc1N | inactive | –
34 | CCCCc1ncc(/C=C(\Cc2cccs2)C(=O)O)n1Cc1ccc(C(=O)O)cc1 | inactive | –
35 | CCO[Si](CCCCl)(OCC)OCC | inactive | –
36 | C=CC(=O)OCCOc1ccccc1 | inactive | –
37 | C=C1[C@H]2CC[C@@H]3[C@H]2C(C)(C)CCC[C@]13C | inactive | –
38 | CCOC(=O)C(O)c1ccccc1 (stereo not given) | inactive | –
39 | OCc1cc(C(O)CNCCCCCCOCCCCc2ccccc2)ccc1O (stereo not given) | inactive | –
40 | Cn1c(=O)cc(Oc2ccc(F)cc2F)c2cnc(NCC(C)(C)O)nc21 | inactive | –
